# Source: the supplement of paper PMC3334620
# Whole data set: some 33,000 sequences, median “E-score (-0.5 to 0.5)” near -0.012, cut for the highest 2% near 0.29. The sample holds the highest values, similar sequences and a random draw of the others, so the mix is not that of the screen.
# Molecular target: T1, Ybr033w (UniProt P38073)
# T1 sequence: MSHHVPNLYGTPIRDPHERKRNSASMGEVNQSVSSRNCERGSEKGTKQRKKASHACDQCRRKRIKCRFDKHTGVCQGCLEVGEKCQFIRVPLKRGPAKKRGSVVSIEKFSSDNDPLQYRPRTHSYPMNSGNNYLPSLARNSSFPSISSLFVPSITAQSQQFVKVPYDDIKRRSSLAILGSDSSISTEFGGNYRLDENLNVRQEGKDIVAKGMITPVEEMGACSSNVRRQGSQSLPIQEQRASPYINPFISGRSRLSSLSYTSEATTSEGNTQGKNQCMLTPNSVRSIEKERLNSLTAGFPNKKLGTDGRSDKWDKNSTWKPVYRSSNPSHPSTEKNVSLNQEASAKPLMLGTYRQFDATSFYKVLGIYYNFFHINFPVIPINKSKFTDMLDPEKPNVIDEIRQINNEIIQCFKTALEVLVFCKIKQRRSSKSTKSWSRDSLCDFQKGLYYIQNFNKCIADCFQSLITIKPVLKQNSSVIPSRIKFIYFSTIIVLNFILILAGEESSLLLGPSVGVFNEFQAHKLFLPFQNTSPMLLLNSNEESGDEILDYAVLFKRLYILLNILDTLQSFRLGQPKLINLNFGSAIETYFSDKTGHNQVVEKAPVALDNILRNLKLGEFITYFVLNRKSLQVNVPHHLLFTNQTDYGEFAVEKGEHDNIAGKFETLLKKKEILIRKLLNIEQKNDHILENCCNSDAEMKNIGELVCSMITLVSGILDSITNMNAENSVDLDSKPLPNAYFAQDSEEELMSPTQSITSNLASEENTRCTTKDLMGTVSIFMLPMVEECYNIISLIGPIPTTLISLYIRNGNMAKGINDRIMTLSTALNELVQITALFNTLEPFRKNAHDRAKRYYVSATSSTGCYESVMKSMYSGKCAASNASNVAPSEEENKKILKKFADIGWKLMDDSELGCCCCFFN
# Test: PBM E-score (8-mer binding enrichment) (E-score (-0.5 to 0.5)); higher = stronger / more preferred TF binding
# Conditions: protein concentration: 200 nM; construct: GST-full length
# In short: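 For each ungapped eight-base word taken together with its reverse complement, the Universal PBM Analysis Suite assigned an E-score. Binding data came from GST-tagged yeast transcription factors, applied at about 100-200 nM, on universal all-10-mer Agilent arrays made double-stranded by primer extension. Fluorescent anti-GST marked bound protein, and scans were normalised with masliner.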
row,Sequence,PBM E-score
1,TGAAGGAA,0.211
2,TCATAAGA,0.114
3,AGGGATTA,0.187
4,AGTTTTTC,0.295
5,AAAAGCCC,-0.113
6,GGGTAAGA,-0.154
7,AGATGAAA,0.0735
8,AAAGATAG,-0.0366
9,GTTTTCCA,0.215
10,AAGTAATT,0.331
11,GAAATTGA,0.289
12,AAATCTCT,0.152
13,AATTAACC,0.158
14,CGGGTGCC,-0.151
15,AAGATTAG,0.219
16,CCGATTTA,0.183
17,CGTGACAC,-0.127
18,CAACATCC,-0.07
19,TACTAATA,0.185
20,GATAAAAA,0.278
21,ATTATTTA,0.373
22,AAATAATA,0.344
23,CAAATCCG,0.0419
24,GCAAGCGC,-0.00847
25,AGATTAAG,0.214

row,Sequence,PBM E-score
1,AGTGGACA,0.0894
2,CAAATATG,0.0991
3,AAATACTG,0.172
4,CCGGATTA,0.34
5,CAGAAAAA,0.0895
6,CGGAGGGA,-0.057
7,AGCTAGAG,-0.0778
8,GGAATTCC,-0.236
9,AGAACAAG,0.212
10,CAAAATTC,0.308
11,TAGATTCA,0.0876
12,ACAATTAC,0.202
13,CTCAGAGC,-0.191
14,CTTCAGCC,-0.13
15,ACCATCGG,-0.118
16,ACCGTGAC,-0.159
17,GGATGAAC,0.292
18,AACTTAAA,0.237
19,CTAGAGGA,-0.102
20,ATGCGGCA,-0.0591
21,GAGAGCTC,-0.197
22,CACCCCAG,0.0316
23,AAAAGTAT,0.13
24,AATATATT,0.411
25,TATCTCAA,0.32

row,Sequence,PBM E-score
1,GGACACAA,0.163
2,GAATCACC,0.136
3,GATTAATC,0.435
4,CCCACCAC,-0.0659
5,GGGAACAC,0.0998
6,AGTTATTA,0.173
7,ATTGATCA,0.051
8,GATAAAGA,0.154
9,GGAATTCA,0.288
10,CCTCTGCG,-0.252
11,AAATGGCA,0.101
12,CGCGAGTC,-0.0881
13,AATGATTC,0.306
14,GTATGATA,0.234
15,CCACCGGA,0.172
16,CTGGAATA,0.355
17,GATCAAGA,0.0926
18,GGTATTTA,0.125
19,TAATATTA,0.342
20,AATTTTAC,0.282
21,GTTAAAGA,0.182
22,ATAATTAC,0.353
23,CTAGTAAA,0.242
24,GGCTCCAC,-0.267
25,CCTTAGCG,-0.178

row,Sequence,PBM E-score
1,AATTTAAC,0.245
2,ATGCCTAC,-0.0813
3,AACAAACA,0.193
4,GTCATTAA,0.203
5,GTTCGAGA,-0.0752
6,ATTTTACC,0.362
7,ATCGTTAA,0.24
8,TATGTCAA,0.318
9,ATCCATAG,-0.0877
10,AGGAAGAG,-0.0292
11,ATTCAGTA,0.13
12,CTGCTAAG,-0.132
13,ATGATTAA,0.231
14,GACTAATC,0.0103
15,AGAGTAAT,0.313
16,CAAAGACA,0.0541
17,CATCTATA,0.188
18,CAATAATG,0.137
19,CGGAATTC,0.0496
20,AAGTCTAT,-0.00931
21,AATTGTTA,0.314
22,ATGACGCA,-0.0224
23,CCGGATCA,0.345
24,GACTAGTA,0.0157
25,GCGGAAAA,0.396

row,Sequence,PBM E-score
1,GCAAAATA,0.287
2,AATAAAAA,0.252
3,AGATAATA,0.219
4,CACTGGGA,-0.0293
5,ATAAGGAA,0.0859
6,ATTTTATA,0.309
7,ACAATCTC,0.0789
8,AACAGATA,0.096
9,GGCATATA,0.16
10,AATGTTCA,0.0556
11,CATTAATA,0.321
12,TACTAGTA,0.377
13,CTATATCC,0.159
14,AATGTAAT,0.272
15,CGCGAGCA,-0.12
16,ACATGACC,-0.186
17,CGGAAATA,0.433
18,AAATTCCC,0.0364
19,CATTATTC,0.213
20,CATTATCA,0.138
21,AATTAATC,0.341
22,GCTAATTA,0.175
23,CATGTAAG,-0.0133
24,AATTAAGC,0.169
25,GTCCTTCA,-0.0408

row,Sequence,PBM E-score
1,GCGTTCAC,-0.0913
2,ACATTAAT,0.235
3,GATTCTGC,0.0635
4,AAATTAAG,0.144
5,TACGCCCA,0.0751
6,CATAAAAC,0.0263
7,AAAATTTG,0.263
8,GAAGAACC,0.248
9,GGAAAATA,0.414
10,CTATATTC,0.215
11,AAGTTATA,0.166
12,GGGCTGAA,0.0197
13,CGCCAGAA,0.043
14,AAACGCGA,0.0304
15,GCAAAACA,0.0364
16,CTTTAATC,0.145
17,GGAAATGA,0.133
18,AATAGTTC,0.294
19,AAGCAAGG,-0.0139
20,AAATTACT,0.333
21,CATGCGAG,-0.217
22,ATCTTCCA,0.249
23,TATTAACA,0.291
24,CCAAGCGA,-0.0712
25,AAATATCG,0.247

row,Sequence,PBM E-score
1,AATACAAC,0.271
2,ATCTTCCG,0.438
3,AGCTTATG,0.0568
4,TCCAATCA,0.0621
5,CTTAACTC,0.0941
6,ACTAGCCA,0.0538
7,AGTATTGC,0.169
8,GTAATTTA,0.218
9,CGAGAGCA,-0.0204
10,CGCAGGTC,-0.168
11,AAATATTA,0.211
12,ACTTGTTC,0.25
13,AATTGTCA,0.139
14,GATTCCGA,0.129
15,AAAAAAAG,0.273
16,AATCTATA,0.297
17,ACAGCACA,0.144
18,CTATTTGA,0.227
19,CGGAATTA,0.407
20,GCAAATAA,0.322
21,CGGTGAGC,-0.26
22,ATTATTAG,0.152
